The values that follow come from PubChem BioAssay.

Inconclusive results are not listed. Calls of active or inactive are those of the source. Unless noted, how the calls were made is not given here.

Assay [1] in a line: Cy5 fluorescence quenching or enhancement artefacts, artefact control for HCV NS3 helicase inhibitor project, biochemical, LOPAC1280 (AID 687037). The note with it: Cy5-DNA-NS3h complex fluorescence interference counterscreen. On the technique in general: Counterscreens check selectivity or assay interference.
Assay [2] concerns the target Huntingtin (Homo sapiens) (UniProt P42858). As to the kind of experiment: inhibitors of mutant Htt aggregation in vitro, dose response, QA1 (AID 1584). The settings on record: in vitro mutant huntingtin aggregation assay; confirmation test; at 10 µM; stronger effect = lower value.
In assay [3] the target is ATP-dependent translocase ABCB1 (Homo sapiens) (UniProt P08183). As to the kind of experiment: MDR1 (ABCB1) efflux transporter inhibition, cell-based (AID 377; in the data active means fluorescence slope change above about 50%). The note with it: MDR1-expressing cells, fluorescent substrate accumulation slope; stronger effect = higher value; concentration not given here.
Assay [4] can be described thus: enhancers of SMN2 over SMN1 splicing, cell-based, SMN2/SMN1 luciferase reporters (AID 1598). The settings on record: SMN2 vs SMN1 luciferase splicing reporter cells, at 10 µM; SMN1 luciferase ratio: measured here: SMN1 luciferase reporter average; SMN2 luciferase ratio: measured here: SMN2 luciferase reporter average, stronger effect = higher value; SMN2/SMN1 luciferase ratio: stronger effect = higher value.

Assay [5] in a line: protection against mutant huntingtin cytotoxicity, PC12 cells, LDH release (AID 1610). The settings on record: PC12 mutant huntingtin toxicity, final LDH at 4 uM, stronger effect = lower value. On the technique in general: LDH leaks from cells whose membrane has failed.

Chain of ATP-dependent translocase ABCB1 (Homo sapiens) (P08183 whole entry, looked up): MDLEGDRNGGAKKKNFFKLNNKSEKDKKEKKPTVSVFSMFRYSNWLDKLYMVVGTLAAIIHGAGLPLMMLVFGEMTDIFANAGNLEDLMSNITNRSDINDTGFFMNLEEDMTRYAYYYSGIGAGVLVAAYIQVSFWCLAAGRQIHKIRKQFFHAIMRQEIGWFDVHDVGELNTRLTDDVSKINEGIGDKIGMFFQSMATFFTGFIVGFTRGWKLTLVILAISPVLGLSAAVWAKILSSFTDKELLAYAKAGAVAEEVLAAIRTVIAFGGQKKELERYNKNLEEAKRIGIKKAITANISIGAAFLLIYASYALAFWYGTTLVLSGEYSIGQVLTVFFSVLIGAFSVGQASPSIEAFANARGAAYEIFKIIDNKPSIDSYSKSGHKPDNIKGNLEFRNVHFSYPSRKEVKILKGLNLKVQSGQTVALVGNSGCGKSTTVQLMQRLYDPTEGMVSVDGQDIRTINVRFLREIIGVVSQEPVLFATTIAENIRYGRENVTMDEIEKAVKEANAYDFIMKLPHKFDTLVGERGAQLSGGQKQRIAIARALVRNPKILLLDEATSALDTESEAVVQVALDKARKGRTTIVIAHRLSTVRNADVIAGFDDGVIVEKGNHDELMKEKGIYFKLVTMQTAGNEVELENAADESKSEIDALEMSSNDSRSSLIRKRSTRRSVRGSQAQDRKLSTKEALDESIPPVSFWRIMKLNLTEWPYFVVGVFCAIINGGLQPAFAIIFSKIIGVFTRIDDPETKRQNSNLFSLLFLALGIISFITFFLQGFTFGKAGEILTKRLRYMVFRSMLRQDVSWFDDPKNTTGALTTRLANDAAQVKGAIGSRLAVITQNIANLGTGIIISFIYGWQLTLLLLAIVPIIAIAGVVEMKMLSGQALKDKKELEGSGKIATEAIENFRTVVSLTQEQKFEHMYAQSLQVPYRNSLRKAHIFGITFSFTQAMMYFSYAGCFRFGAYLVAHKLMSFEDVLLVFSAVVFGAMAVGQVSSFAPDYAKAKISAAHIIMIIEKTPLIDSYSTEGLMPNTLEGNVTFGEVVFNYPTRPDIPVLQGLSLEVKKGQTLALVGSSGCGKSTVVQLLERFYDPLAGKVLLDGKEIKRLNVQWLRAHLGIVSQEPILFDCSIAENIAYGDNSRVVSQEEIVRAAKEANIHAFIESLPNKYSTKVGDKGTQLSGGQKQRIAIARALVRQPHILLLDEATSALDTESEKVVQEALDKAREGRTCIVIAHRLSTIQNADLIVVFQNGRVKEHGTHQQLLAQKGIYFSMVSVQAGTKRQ
Chain of Huntingtin (Homo sapiens) (P42858 whole entry, looked up): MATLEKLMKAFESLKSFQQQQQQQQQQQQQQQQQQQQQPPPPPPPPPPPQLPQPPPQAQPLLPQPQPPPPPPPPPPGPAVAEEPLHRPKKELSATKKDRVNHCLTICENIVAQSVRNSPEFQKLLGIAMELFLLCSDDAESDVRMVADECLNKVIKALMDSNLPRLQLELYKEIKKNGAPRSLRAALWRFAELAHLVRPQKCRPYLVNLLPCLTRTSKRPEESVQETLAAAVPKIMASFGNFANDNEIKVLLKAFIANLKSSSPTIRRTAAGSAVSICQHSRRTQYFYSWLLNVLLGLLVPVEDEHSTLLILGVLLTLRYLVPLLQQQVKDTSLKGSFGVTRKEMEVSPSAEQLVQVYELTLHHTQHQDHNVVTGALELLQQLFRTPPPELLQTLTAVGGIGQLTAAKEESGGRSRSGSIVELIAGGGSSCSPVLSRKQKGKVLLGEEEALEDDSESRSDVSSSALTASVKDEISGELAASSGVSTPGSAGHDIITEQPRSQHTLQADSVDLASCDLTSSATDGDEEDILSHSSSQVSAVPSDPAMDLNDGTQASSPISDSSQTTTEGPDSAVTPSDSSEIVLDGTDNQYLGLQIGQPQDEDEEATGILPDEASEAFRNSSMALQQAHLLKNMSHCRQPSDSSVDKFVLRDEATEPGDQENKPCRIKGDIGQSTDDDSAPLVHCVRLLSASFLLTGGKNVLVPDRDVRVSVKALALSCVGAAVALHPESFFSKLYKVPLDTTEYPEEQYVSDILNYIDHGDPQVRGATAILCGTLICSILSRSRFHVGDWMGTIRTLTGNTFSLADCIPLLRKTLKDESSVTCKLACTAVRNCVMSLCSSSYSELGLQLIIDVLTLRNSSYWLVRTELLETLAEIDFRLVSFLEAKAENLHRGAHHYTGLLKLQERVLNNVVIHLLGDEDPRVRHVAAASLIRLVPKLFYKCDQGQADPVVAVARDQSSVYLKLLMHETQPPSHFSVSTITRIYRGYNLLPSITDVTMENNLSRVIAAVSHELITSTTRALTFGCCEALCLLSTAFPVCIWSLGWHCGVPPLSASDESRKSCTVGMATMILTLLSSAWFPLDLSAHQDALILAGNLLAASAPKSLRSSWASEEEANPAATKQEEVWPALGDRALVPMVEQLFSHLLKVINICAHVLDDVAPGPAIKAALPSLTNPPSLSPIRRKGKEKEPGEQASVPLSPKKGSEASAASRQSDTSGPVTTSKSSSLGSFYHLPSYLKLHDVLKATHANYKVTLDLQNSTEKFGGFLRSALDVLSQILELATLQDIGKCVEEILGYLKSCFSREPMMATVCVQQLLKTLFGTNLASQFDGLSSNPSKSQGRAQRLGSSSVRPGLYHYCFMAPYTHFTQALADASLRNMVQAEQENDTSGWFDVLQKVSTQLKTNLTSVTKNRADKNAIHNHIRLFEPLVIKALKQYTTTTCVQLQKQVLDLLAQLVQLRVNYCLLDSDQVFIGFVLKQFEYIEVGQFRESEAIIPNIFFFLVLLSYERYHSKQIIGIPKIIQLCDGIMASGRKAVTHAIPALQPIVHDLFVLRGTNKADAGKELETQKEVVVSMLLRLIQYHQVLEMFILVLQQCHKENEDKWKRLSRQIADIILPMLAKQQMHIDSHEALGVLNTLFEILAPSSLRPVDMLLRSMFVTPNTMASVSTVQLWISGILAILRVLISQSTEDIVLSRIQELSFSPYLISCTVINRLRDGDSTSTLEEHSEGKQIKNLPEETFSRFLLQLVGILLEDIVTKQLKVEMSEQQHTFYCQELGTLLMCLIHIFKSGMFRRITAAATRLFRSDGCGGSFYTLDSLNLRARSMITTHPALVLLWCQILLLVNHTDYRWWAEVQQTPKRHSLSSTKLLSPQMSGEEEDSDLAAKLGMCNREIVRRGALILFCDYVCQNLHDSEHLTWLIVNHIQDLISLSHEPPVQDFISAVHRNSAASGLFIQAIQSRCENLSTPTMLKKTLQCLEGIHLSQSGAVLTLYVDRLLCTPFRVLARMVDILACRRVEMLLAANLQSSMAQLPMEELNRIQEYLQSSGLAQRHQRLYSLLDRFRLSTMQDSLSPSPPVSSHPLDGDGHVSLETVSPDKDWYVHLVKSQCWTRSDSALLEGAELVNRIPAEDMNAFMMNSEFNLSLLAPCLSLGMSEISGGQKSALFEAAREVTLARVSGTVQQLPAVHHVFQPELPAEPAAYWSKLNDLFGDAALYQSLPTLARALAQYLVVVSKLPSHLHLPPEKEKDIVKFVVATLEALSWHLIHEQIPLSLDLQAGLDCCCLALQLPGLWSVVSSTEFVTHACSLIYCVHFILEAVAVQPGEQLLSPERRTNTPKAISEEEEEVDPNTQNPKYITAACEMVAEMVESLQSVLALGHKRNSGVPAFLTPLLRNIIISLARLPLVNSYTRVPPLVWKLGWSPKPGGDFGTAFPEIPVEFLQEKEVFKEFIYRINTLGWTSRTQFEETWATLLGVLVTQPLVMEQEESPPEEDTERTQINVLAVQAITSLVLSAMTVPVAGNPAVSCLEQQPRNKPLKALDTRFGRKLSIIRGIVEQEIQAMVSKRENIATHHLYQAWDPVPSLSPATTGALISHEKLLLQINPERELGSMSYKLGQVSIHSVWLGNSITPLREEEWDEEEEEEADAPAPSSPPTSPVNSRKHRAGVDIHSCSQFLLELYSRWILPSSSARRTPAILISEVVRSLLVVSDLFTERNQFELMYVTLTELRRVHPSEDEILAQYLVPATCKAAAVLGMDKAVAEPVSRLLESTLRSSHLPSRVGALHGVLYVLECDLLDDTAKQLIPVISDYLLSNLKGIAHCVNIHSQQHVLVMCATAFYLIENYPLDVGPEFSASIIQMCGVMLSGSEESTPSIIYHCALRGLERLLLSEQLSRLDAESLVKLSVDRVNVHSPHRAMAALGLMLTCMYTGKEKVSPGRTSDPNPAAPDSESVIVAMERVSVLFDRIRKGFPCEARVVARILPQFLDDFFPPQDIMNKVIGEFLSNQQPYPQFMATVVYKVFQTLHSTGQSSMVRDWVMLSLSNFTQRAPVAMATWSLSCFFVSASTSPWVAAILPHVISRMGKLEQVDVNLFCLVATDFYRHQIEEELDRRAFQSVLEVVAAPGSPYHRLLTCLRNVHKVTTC

For the compound `NC(N)=NC(N)=Nc1ccccc1`, in assay [1], the fluorescence ratio (interference) is 1 (inactive).

With `O=c1c(O)c(-c2ccc(O)cc2O)oc2cc(O)cc(O)c12`, the aggregation ratio in assay [2] was found to be 0.704. For the same compound, the fluorescence ratio (interference) in assay [1] is 1 (inactive).

For the compound `COC(=O)[C@H]1[C@H]2C[C@H]3c4[nH]c5ccccc5c4CCN3C[C@H]2CC[C@@H]1O`, the fluorescence ratio (interference) in assay [1] was 1 (inactive).

On to `NCCCCN=C(N)N`, for which, in assay [3], the fluorescence slope change is 53.1% (active). In addition, in assay [1], the fluorescence ratio (interference) was 1 (inactive).

Consider `NC1(C(=O)O)CC1`, for which, in assay [1], the fluorescence ratio (interference) was 1 (inactive).

With `NC(N)=NCCCCN=C(N)N`, the fluorescence slope change in assay [3] was 59.6% (active). The fluorescence ratio (interference) in assay [1] was 1 (inactive).

As to `COc1cc(S(C)=O)ccc1-c1nc2ncccc2[nH]1` (configuration not stated), the fluorescence slope change in assay [3] was 5% (inactive).

For the compound `Oc1cc(O)c2c(c1)O[C@H](c1ccc(O)c(O)c1)[C@@H](O)C2`, in assay [3], the fluorescence slope change was 16.4% (inactive). The fluorescence ratio (interference) in assay [1] was 1 (inactive).

On to `NCCSSCCN`, for which the fluorescence ratio (interference) in assay [1] is 1 (inactive).

For `CN[C@H](CC(=O)O)C(=O)O`, the fluorescence ratio (interference) in assay [1] was 1 (inactive).

Consider `NC(=O)CC[C@H](N)C(=O)O`, for which the fluorescence ratio (interference) in assay [1] was 1 (inactive).

As to `NC(N)=NC(=O)c1nc(Cl)c(N2CCCCCC2)nc1N`, the fluorescence ratio (interference) in assay [1] is 0.9 (inactive).

`NCCCCN`: the fluorescence ratio (interference) in assay [1] is 0.9 (inactive).

In the case of `Cn1c(=O)c2[nH]c(C3CCCC3)nc2n(C)c1=O`, the fluorescence ratio (interference) in assay [1] is 1 (inactive).

On to `CC(C(=O)O)c1ccc(N2Cc3ccccc3C2=O)cc1` (configuration not stated), for which the fluorescence slope change in assay [3] is 85.5% (active). In assay [4], the SMN1 luciferase ratio turned out to be 0.71, the SMN2/SMN1 luciferase ratio is 2.02 (active) and the SMN2 luciferase ratio worked out at 1.4.

For the compound `O=C(O)c1cc2cc(F)ccc2[nH]1`, the fluorescence ratio (interference) in assay [1] is 1 (inactive).

As for `Cc1cc(C(C)(C)CC(C)(C)C)ccc1OCCOCC[N+](C)(C)Cc1ccccc1`, the fluorescence slope change in assay [3] is 152% (active).

In the case of `CN(C)CCOC(c1ccccc1)c1ccccc1` (tested in a mixture with another compound), the fluorescence slope change in assay [3] was 130% (active).

With `N[C@@H](Cc1cc(I)c(Oc2ccc(O)c(I)c2)c(I)c1)C(=O)O`, the fluorescence slope change in assay [3] is 18.7% (inactive).

With `CN1CCc2cccc3c2C1Cc1ccc(O)c(O)c1-3` (configuration not stated), the normalised LDH release in assay [5] came out at 0.891. Also, the fluorescence ratio (interference) in assay [1] is 1 (inactive).

Consider `COc1cc2c(cc1OC)-c1cc3ccc(OC)c(OC)c3c[n+]1CC2`, for which the fluorescence slope change in assay [3] was 29.3% (inactive).

With `CN1CCc2c(c3ccccc3n2Cc2ccccc2)C1`, the fluorescence slope change in assay [3] was 70.9% (active). Moreover, the normalised LDH release in assay [5] was 0.901.

Turning to `CC(CN(C)C)CN1c2ccccc2Sc2ccccc21` (configuration not stated), the fluorescence slope change in assay [3] was 102% (active).
